Data on 22 compounds can be found in PubChem BioAssay (Tox21).

Experiment [1] is described as follows: qHTS assay to identify small molecule antagonists of the estrogen receptor alpha (ER-alpha) signaling pathway using the BG1 cell line in the presence of 0.1 nM 17-beta-estradiol - cell viability counter screen (AID 1259241). Note: nearly all actives have a fitted effect of over 40% in size. A digest of the protocol:
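CellTiter-Fluor read (30 min, 37C) on ER-alpha/ERE-luc VM7Luc4E2 cells; 22 hr compound treatment; agonist 0.1 nM E2 final; same-well multiplex.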
A general note: qHTS replaces the single test concentration by a dilution series.

A short description of experiment [2]: qHTS assay to identify small molecule antagonists of the androgen receptor (AR) signaling pathway using the MDA cell line in the presence of 0.5 nM R1881 - cell viability counter screen (AID 1259242). Note: nearly all actives have a fitted effect of over 45% in size. A digest of the protocol:
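Live-cell protease activity was measured by CellTiter-Fluor fluorescence after 30 min. Before that, MDA-kb2 MMTV-luciferase cells had 16 hr at 37C without CO2, exposed to test compounds and 0.5 nM R1881 final.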

Experiment [3] deals with Estrogen receptor (Homo sapiens) (UniProt P03372). The experiment can be described thus: qHTS assay to identify small molecule antagonists of the estrogen receptor alpha (ER-alpha) signaling pathway using the BG1 cell line in the presence of 0.1 nM 17-beta-estradiol (AID 1259244). Note: nearly all actives have a fitted effect of over 50% in size. A digest of the protocol:
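Luciferase luminescence (ONE-Glo, 30 min at room temperature) was read after 22 hr at 37C exposure to compounds plus 17beta-estradiol at 0.1 nM final. Cells were VM7Luc4E2 with endogenous ER-alpha and an ERE-driven luciferase, pre-cultured 5 days in hormone-depleted medium.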

The nature of experiment [4]: qHTS assay to identify small molecule phospholipidosis (PLD) inducers (AID 1259344; active = well fitted curve in the direction sought with a large enough effect; an effect the other way counts as inactive or inconclusive; note: potency is the fitted concentration of half-maximal effect). A digest of the protocol: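 Image-based: LipidTOX Red pit count/intensity per well and per cell; HepG2, 24 h compound at 37 C, PFA fixation, Hoechst counterstain.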
Experiment [5] is described as follows: qHTS assay to identify small molecule HDAC inhibitors (AID 1259364). Note: top concentration of the series differs between compounds; nearly all actives have a fitted effect of over 45% in size. A digest of the protocol: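 Luminescence read after 30 min room-temperature HDAC-Glo incubation measures cellular class I/II HDAC activity. Compounds were applied for 2 hr at 37 C to HCT-116 wild-type cells seeded the day before.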
The nature of experiment [6]: qHTS assay to identify small molecule HDAC inhibitors - cell viability counter screen (AID 1259365). Note: series mostly up to about 92 µM; nearly all actives have a fitted effect of over 50% in size. An outline of the steps:
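To flag cytotoxic hits, 1,500 wild-type HCT-116 cells per well, plated the day before, receive test compounds for 2hr at 37 C before CellTiter-Glo reagent and a luminescence read.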

Experiment [7] is described as follows: qHTS assay to identify small molecule agonists of the sonic hedgehog signaling (Shh) pathway - cell viability counter screen (AID 1259366). Note: nearly all actives have a fitted effect of over 50% in size. Note: potency is the fitted concentration of half-maximal effect. A digest of the protocol: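 Fluorescence from CellTiter-Fluor reports live cells in this counter screen. NIH/3T3-derived Gli1-Luc reporter cells receive test compounds for 24hr at 37C; reagent goes in at 23hr.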
A short description of experiment [8]: qHTS assay to identify small molecule antagonists of the sonic hedgehog signaling (Shh) pathway - cell viability counter screen (AID 1259367). Note: nearly all actives have a fitted effect of over 55% in size. A digest of the protocol: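 Tox21 library chemicals were tested on a Gli1-Luc NIH/3T3 clone (2,000 cells/well) stimulated by conditioned medium; viability was quantified as fluorescence from CellTiter-Fluor reagent added at 23 hr.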

Records with an inconclusive call do not appear. The source made the active and inactive calls. Unless noted, calls come from the whole dose curve; as a rule, active = well fitted curve in the direction sought with a large enough effect in the repeat runs; inconclusive = weak or mixed curves; inactive = no such curve, though single readings can be large; an effect the other way counts as inactive or inconclusive.

Sequence of Estrogen receptor (Homo sapiens) (P03372 whole entry, looked up): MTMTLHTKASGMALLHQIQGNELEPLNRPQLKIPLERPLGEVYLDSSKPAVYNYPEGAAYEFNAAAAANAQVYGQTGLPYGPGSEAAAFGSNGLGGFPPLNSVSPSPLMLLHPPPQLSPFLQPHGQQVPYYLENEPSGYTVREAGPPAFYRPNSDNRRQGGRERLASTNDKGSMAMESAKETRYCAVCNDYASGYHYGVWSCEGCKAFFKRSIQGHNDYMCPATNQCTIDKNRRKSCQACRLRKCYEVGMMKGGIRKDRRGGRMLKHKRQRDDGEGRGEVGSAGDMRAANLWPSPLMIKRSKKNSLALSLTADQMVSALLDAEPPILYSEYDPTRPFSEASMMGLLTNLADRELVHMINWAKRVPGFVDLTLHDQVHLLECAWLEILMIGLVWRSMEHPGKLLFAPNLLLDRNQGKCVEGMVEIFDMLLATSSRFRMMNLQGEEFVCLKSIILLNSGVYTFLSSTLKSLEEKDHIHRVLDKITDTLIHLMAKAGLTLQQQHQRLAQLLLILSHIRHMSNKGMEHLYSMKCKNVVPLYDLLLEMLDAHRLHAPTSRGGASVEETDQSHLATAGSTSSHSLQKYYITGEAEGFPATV

For `CCO/C([O-])=N/c1c[n+](N2CCOCC2)no1`, the outcome in experiment [1], in experiment [3] and in experiment [6] was inactive. Moreover, the Potency result in experiment [2], in experiment [4], in experiment [5], in experiment [7] and in experiment [8] was “inactive” each time.
As for `NC(=O)c1ccc(N)cc1`, the Potency entry in experiment [2], in experiment [5], in experiment [7] and in experiment [8] was “inactive” in each case. The result in experiment [3] and in experiment [6] was inactive.
Consider `Cn1c(N)c(N=O)c(=O)n(C)c1=O`, for which the result in experiment [1] and in experiment [6] was inactive. Moreover, the Potency result in experiment [2], in experiment [5], in experiment [7] and in experiment [8] was “inactive” each time.
`CC(=O)N(CC(O)CO)c1c(I)c(C(=O)NCCO)c(I)c(C(=O)NCC(O)CO)c1I` (stereo not given): the outcome in experiment [1] and in experiment [6] was inactive. The Potency result in experiment [2], in experiment [4], in experiment [5], in experiment [7] and in experiment [8] was “inactive” in each case.
With `CC[N+](C)(C)c1cccc(O)c1`, the result in experiment [1] and in experiment [6] was inactive. The Potency result in experiment [2], in experiment [4], in experiment [5], in experiment [7] and in experiment [8] was “inactive” throughout.
In the case of `CC(=O)Nc1c(I)cc(I)c(C(=O)O)c1I`, the Potency entry in experiment [2], in experiment [4], in experiment [7] and in experiment [8] was “inactive” in each case. The outcome in experiment [3] and in experiment [6] was inactive.
Turning to `CC/C=C\CCOC(C)=O`, the outcome in experiment [1], in experiment [3] and in experiment [6] was inactive. Also, the Potency result in experiment [2], in experiment [5], in experiment [7] and in experiment [8] was “inactive” in each case.
For `COc1ccc(CCN(C)CCCC(C#N)(c2cc(OC)c(OC)c(OC)c2)C(C)C)cc1OC` (stereo not given), in experiment [2], the Potency entry is “inactive”. The Potency in experiment [4] is 5.62 µM (active); in experiment [7] it was 15 µM (active). Further, the outcome in experiment [6] was inactive.
Turning to `CC(=O)OCC(=O)[C@@]1(O)CC[C@H]2[C@@H]3CCC4=CC(=O)CC[C@]4(C)[C@H]3C(=O)C[C@@]21C`, the result in experiment [1], in experiment [3] and in experiment [6] was inactive. For the same compound, the Potency result in experiment [2], in experiment [4], in experiment [5] and in experiment [8] was “inactive” throughout.
For the compound `O=Cc1cccc([N+](=O)[O-])c1`, the result in experiment [1], in experiment [3] and in experiment [6] was inactive. The Potency entry in experiment [2], in experiment [5], in experiment [7] and in experiment [8] was “inactive” in each case.
As to `Cc1c(O)cccc1O`, the result in experiment [1], in experiment [3] and in experiment [6] was inactive. The Potency result in experiment [2], in experiment [5], in experiment [7] and in experiment [8] was “inactive” in each case.
`C=CCCCCCCCCC=O`: the result in experiment [1], in experiment [3] and in experiment [6] was inactive. For the same compound, the Potency result in experiment [2], in experiment [5], in experiment [7] and in experiment [8] was “inactive” throughout.
Turning to `CCc1cccc2c(CCO)c[nH]c12`, the result in experiment [1] and in experiment [6] was inactive. In addition, the Potency entry in experiment [2], in experiment [5], in experiment [7] and in experiment [8] was “inactive” each time.
For `NCCc1cnc[nH]1`, the result in experiment [1] and in experiment [6] was inactive. Also, the Potency result in experiment [4], in experiment [5], in experiment [7] and in experiment [8] was “inactive” throughout.
Consider `CCCC(=O)O[C@]1(C(=O)CO)CC[C@H]2[C@@H]3CCC4=CC(=O)CC[C@]4(C)[C@H]3[C@@H](O)C[C@@]21C`, for which the outcome in experiment [1] and in experiment [6] was inactive. In addition, the Potency entry in experiment [2], in experiment [4], in experiment [5], in experiment [7] and in experiment [8] was “inactive” each time.
`CC(C)=CCCC(C)CC(=O)O` (stereo not given): the result in experiment [1] and in experiment [6] was inactive. Also, the Potency result in experiment [2], in experiment [5] and in experiment [8] was “inactive” in each case.
For `CN(C)CCCSc1ccccc1NC(=O)/C=C/c1ccccc1`, the result in experiment [1], in experiment [3] and in experiment [6] was inactive. Also, the Potency result in experiment [2], in experiment [4], in experiment [7] and in experiment [8] was “inactive” each time.
Take `CCS(=O)(=O)c1ccc(OC)c(C(=O)OC)c1`: the result in experiment [1], in experiment [3] and in experiment [6] was inactive. The Potency entry in experiment [2] and in experiment [8] was “inactive” each time.
Take `COC(=O)CCSCCC(=O)OC`: the result in experiment [1] and in experiment [6] was inactive. Besides, the Potency result in experiment [2], in experiment [5], in experiment [7] and in experiment [8] was “inactive” each time.
Consider `N#Cc1ccc(C2CCCc3cncn32)cc1` (stereo not given), for which the outcome in experiment [1], in experiment [3] and in experiment [6] was inactive. The Potency result in experiment [2], in experiment [5], in experiment [7] and in experiment [8] was “inactive” throughout.
Turning to `Cc1cc(O)cc2c1O[C@](C)(CCC[C@H](C)CCC[C@H](C)CCCC(C)C)CC2`, the result in experiment [1], in experiment [3] and in experiment [6] was inactive. Also, the Potency entry in experiment [2], in experiment [4] and in experiment [8] was “inactive” throughout.
Consider `CCC(C)C1CCCCC1=O` (stereo not given), for which the Potency result in experiment [2], in experiment [5], in experiment [7] and in experiment [8] was “inactive” each time. Further, the result in experiment [3] and in experiment [6] was inactive.
